Measurements from PubChem BioAssay (NCATS).
Results filed as inconclusive are left out. The source made the active and inactive calls. Unless noted, the call rests on the fitted dose curve; in most records, active means well fitted curve in the direction sought with a large enough effect; inconclusive means small, poorly fitted or top-dose-only effect, or another doubt; inactive means no such curve, though single readings can be large; an effect the other way counts as inactive or inconclusive.

Assays:
[1] = AP1 Signaling Pathway (AID 357; active means well fitted curve in either direction with a large enough effect, not every such curve was filed as active;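 further: ME-180 reporter cells stimulated with EGF at its EC50 level; on the % scale 0 is the no-effect control and ±100 the full control effect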); conditions: ME-180 AP-1-bla reporter, EGF-induced, beta-lactamase ratio, 5 h; at 7.69 µM (top of the series) unless noted
In short: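 A ratiometric CCF4 readout (405 nm excitation; 460 and 530 nm emission) quantified AP-1-driven beta-lactamase in ME-180 cells after 5 h with compound and EC50 EGF; AC50 values were derived for activators and inhibitors.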

[2] = molecular target: Cytochrome P450 1A2 (Homo sapiens) (UniProt P05177); assay: p450-cyp1a2 (AID 410; calls by dose curve; further: potency means the concentration at half of the fitted maximal effect;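 on activity change, negative = inhibition: -100% = full effect of reference inhibitor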)
In short: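 20nM CYP1A2 with 100uM Luciferin-ME (at Km) in 100mM KPO4; compound preincubated 10 min, NADPH regeneration added, 60 min at room temperature. Luciferin quantified by luminescence after detection reagent; normalized to 57 uM furafylline.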

[3] = Stat Signaling Pathway (AID 446; active means well fitted curve in either direction with a large enough effect, not every such curve was filed as active;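 further: ME-180 cervical cancer cells given 40 pM IL-6 alongside compound; SIE-controlled beta-lactamase reporter measured as 460/530 nm FRET emission ratio; on the % scale 0 is the no-effect control and ±100 the full control effect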); conditions: ME-180 SIE beta-lactamase reporter, IL-6 stimulated, 5 h; at 7.69 µM (top of the series) unless noted
In short: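 Reporter line: ME-180 cervical carcinoma, SIE-beta-lactamase. Treatment: compound with 40 pM IL-6, 5 hrs, 37 C, in low-serum OPTI-MEM with 10 mM HEPES pH 7.3. Detection: 460/530 nm fluorescence.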

[4] = molecular target: Glucocorticoid receptor (Homo sapiens) (UniProt P04150); assay: GR-GFP Redistribution (AID 450;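 active means compounds whose dose series gives a full or clear partial fitted curve of increased nuclear translocation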; further: potency means the concentration at half of the fitted maximal effect); conditions: U2OS GR-GFP nuclear translocation, laser cytometry, 2 h
[5] = molecular target: Glucocorticoid receptor (Homo sapiens) (UniProt P04150); assay: GR-EFC Redistribution (AID 451; calls by dose curve; further: potency means the concentration at half of the fitted maximal effect); conditions: CHO-K1 GR-EFC translocation, beta-gal luminescence, 2 h
In short: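 CHO-K1 cells stably expressing nuclear-localized β-gal enzyme acceptor and GR fused C-terminally to the enzyme donor fragment; ligand-driven nuclear translocation restores β-gal by complementation. Compounds titrated up to 46 uM final, 2 h at 37 °C; luminescence read.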

[6] = molecular target: Mitogen-activated protein kinase 10 (Mus musculus) (UniProt Q61831); assay: JNK3 AlphaScreen Assay (AID 530; active means well fitted curve in either direction with a large enough effect, not every such curve was filed as active;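 further: kinase came from lysate of stimulated human HepG2 cells; signal reports phosphorylation of biotinylated GST-cJun 1-79 at Ser73 with 10 µM ATP; on the % scale 0 is the no-effect control and ±100 the full control effect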)
In short: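 Inhibitors reduce antibody binding to phosphorylated biotin-cJun, lowering AlphaScreen luminescence. Lysates from HepG2 cells pre-activated by IL-1beta plus TNF-alpha supplied JNK3; compounds were titrated.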

[7] = molecular target: 3',5'-cyclic-AMP phosphodiesterase 4B (Homo sapiens) (UniProt Q07343); assay: qHTS Assay for Inhibitors of PDE-IV (AID 607; active means well fitted activation curve with a large enough effect in the main read-out, with a control signal flat, not every such curve was filed as active; further: % of control where 0% means no effect)
In short: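 Cell-based read-out of cAMP via a modified cyclic nucleotide-gated channel and membrane potential dye (535/590 nm) in HEK293 cells expressing PDE4 endogenously. Compounds tested up to 22.9 uM final; 100 uM RO 20-1724 reference.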

[8] = molecular target: Cytochrome P450 3A4 (Homo sapiens) (UniProt P08684); assay: qHTS Assay for Activators of Cytochrome P450 3A4 (AID 885); further: nearly all actives have a fitted effect of over 65% in size
In short: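 Signal was normalized against complete inhibition by 57 uM ketoconazole. The reaction used 20nM CYP3A4 with 25uM Luciferin-PPXE, 10-min compound preincubation and a 60-min NADPH-supported step at RT.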

[9] = molecular target: Dual specificity protein kinase CLK4 (Homo sapiens) (UniProt Q9HAZ1); assay: qHTS Assay for Inhibitors of CDC-like Kinase 4 (ADP-FP Assay) (AID 1795); further: on the % scale 0 is the no-effect control and ±100 the full control effect; nearly all actives have a fitted effect of over 60% in size
In short: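 Recombinant human Clk4 (6.25 nM) phosphorylated RS repeat peptide (100 uM) with 1 uM ATP in Tris pH 7.5/MgCl2/EGTA/DTT/Triton buffer for one hour. ADP was quantified by Transcreener competitive fluorescence polarization against an ADP calibration curve.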

[10] = molecular target: Ubiquitin carboxyl-terminal hydrolase 1 (Homo sapiens) (UniProt O94782); assay: Inhibitors of USP1/UAF1: Pilot qHTS (AID 504865); further: nearly all actives have a fitted effect of over 35% in size; further: potency means the concentration at half of the fitted maximal effect
In short: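 USP1/UAF1 complex (1nM) preincubated with compound 15 min at room temperature, then Ub-Rho substrate (150nM final) added. Fluorescence read kinetically at 480/540 nm, 6 reads every 60 seconds. Buffer: 50mM HEPES pH 7.8, 0.5mM EDTA, 0.1 mg/ml BSA, 1mM TCEP, 0.01% Tween-20.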

[11] = Primary qHTS for small molecule stabilizers of the endoplasmic reticulum resident proteome: Secreted ER Calcium Modulated Protein (SERCaMP) assay (AID 1508630); further: on the % scale 0 is the no-effect control and ±100 the full control effect
In short: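 GLuc-SERCaMP-expressing SH-SY5Y cells, pretreated 16 h with compound, are challenged with thapsigargin to empty ER calcium stores; after 4 h, coelenterazine is added directly to the medium and luminescence is imaged.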

[12] = molecular target: Rap guanine nucleotide exchange factor 3 (Homo sapiens) (UniProt O95398); assay: Confirmatory qHTS for antagonist of cAMP-regulated guanine nucleotide exchange factor 3 (EPAC1) (AID 1645880);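 further: plate controls were DMSO only for no effect and full effect of the ATA control for full effect; nearly all actives have a fitted effect of over 55% in size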
In short: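 Nucleotide exchange uses 100 nM EPAC1, 250 nM RAP1B-BODIPY-GDP and 50 uM GDP, with compounds in a concentration-titration series. After 5 min at room temperature, fluorescence (480 nm ex/540 nm em) is read every 5 min for 30 min. Data are normalized to control ATA and DMSO.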

[13] = molecular target: Rap guanine nucleotide exchange factor 3 (Homo sapiens) (UniProt O95398); assay: Confirmatory qHTS for agonist of cAMP-regulated guanine nucleotide exchange factor 3 (EPAC1) (AID 1645881);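 further: EPAC1 catalysed release of BODIPY-GDP from Rap1B seen as fluorescence loss; 100% = effect of cAMP agonist control; nearly all actives have a fitted effect of over 75% in size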
[14] = molecular target: Rap guanine nucleotide exchange factor 4 (Homo sapiens) (UniProt Q8WZA2); assay: Confirmatory qHTS for agonist of cAMP-regulated guanine nucleotide exchange factor 4 (EPAC2) (AID 1645884);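 further: nucleotide exchange releases bodipy-GDP from Rap1 and this lowers its fluorescence; on the % scale 0 is the no-effect control and ±100 the full control effect; nearly all actives have a fitted effect of over 65% in size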
[15] = molecular target: Rap guanine nucleotide exchange factor 4 (Homo sapiens) (UniProt Q8WZA2); assay: Confirmatory qHTS for antagonist of cAMP-regulated guanine nucleotide exchange factor 4 (EPAC2) (AID 1645885); further: on the % scale 0 is the no-effect control and ±100 the full control effect; nearly all actives have a fitted effect of over 25% in size
[16] = NFAT Signaling Pathway (AID 444; active means well fitted curve in either direction with a large enough effect, not every such curve was filed as active); conditions: Jurkat NFAT-bla M1, carbachol, beta-lactamase ratio, 5 h; at 7.69 µM (top of the series) unless noted
In short: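 Jurkat cells carrying an NFAT-driven β-lactamase reporter and co-transfected muscarinic M1 receptor were treated with compound plus carbachol (1 uM final, an EC50 level) for 5 h at 37 °C. CCF4 loading followed for 1 h at RT; 460/530 nm ratio gave %activity.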

[17] = qHTS Assay for Lipid Storage Modulators (AID 1519; calls by dose curve); conditions: Drosophila S3 cells, BODIPY lipid droplet/cell ratio, laser cytometry, cells loaded with oleic acid; for activity change, negative = inhibition: at 57.5 µM (top of the series)
In short: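 Cells seeded at 5,000 per well were treated with compounds over a concentration series and loaded with oleic acid (400 uM, as added). Lipid droplet fluorescence (488 nm excitation, 500-530 nm channel) was read by laser-scanning cytometry and normalized to 20 uM Triacsin C.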

[18] = Confirmation and Secondary Assay for Modulators of Hemoglobin Beta Chain Splicing at IVS2 654 locus (AID 910);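 further: per-well total GFP intensity by laser scanning cytometry after 2-day treatment; % of control where 0% means no effect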
In short: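 HeLa cells stably carrying EGFP interrupted by mutant beta-globin IVS2-654 intron (CMV-driven) were treated with compound for 2 days at 37C; corrected splicing was scored as total peak GFP intensity per well (488 nm excitation, 500-520 nm emission).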

[19] = Confirmation and Secondary Assay for Modulators of Hemoglobin Beta Chain Splicing at IVS2 705 locus (AID 930);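 further: HeLa cells stably expressing the EGFP-705 splicing reporter; GFP fluorescence per well restored by corrected splicing of the IVS2-705 intron in EGFP; % of control where 0% means no effect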
In short: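 Splice-correction reporter: EGFP cDNA split by beta-globin intron 2 bearing the 705 mutation, stably in HeLa. Compound incubation 2 days, 37C; fluorescent objects 5-250 µm summed per well.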

[20] = molecular target: Lysosomal acid glucosylceramidase (Homo sapiens) (UniProt P04062); assay: Glucocerebrosidase-p2 (AID 348; in the data active means potency below about 10 µM; further: potency means the concentration at half of the fitted maximal effect); conditions: purified GBA, blue fluorogenic substrate, 40 min
In short: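 Compounds titrated from 0.6 nM upwards against 0.2 nM enzyme in pH 5.9 citric acid/KH2PO4, taurocholate, tween-20; blue fluorogenic substrate 80 uM, 40 min room temperature, stopped and read Ex 365/Em 440 for AC50.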

[21] = measured here: cell count channel max response
[22] = measured here: lipid channel max response

Ubiquitin carboxyl-terminal hydrolase 1 (Homo sapiens), sequence (O94782 whole entry, looked up): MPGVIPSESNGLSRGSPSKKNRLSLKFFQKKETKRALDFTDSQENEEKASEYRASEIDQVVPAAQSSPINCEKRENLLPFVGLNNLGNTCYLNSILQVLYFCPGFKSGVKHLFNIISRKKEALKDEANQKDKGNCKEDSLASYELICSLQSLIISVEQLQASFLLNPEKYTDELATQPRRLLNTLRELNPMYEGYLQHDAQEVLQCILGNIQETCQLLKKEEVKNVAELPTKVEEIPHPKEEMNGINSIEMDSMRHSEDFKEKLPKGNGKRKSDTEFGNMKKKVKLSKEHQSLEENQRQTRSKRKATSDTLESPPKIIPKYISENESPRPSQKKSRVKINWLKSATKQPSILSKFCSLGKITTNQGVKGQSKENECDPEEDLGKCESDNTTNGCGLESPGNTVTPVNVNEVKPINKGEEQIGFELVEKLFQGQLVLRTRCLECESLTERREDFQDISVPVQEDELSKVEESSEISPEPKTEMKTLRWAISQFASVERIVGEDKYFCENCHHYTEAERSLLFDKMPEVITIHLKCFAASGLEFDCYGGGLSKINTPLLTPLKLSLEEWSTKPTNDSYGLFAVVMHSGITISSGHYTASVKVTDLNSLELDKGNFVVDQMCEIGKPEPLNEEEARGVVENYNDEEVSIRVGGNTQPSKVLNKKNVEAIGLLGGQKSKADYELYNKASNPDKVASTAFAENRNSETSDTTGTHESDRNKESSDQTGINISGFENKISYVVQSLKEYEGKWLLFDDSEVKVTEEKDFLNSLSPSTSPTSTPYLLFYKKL
Cytochrome P450 1A2 (Homo sapiens), sequence (P05177 whole entry, looked up): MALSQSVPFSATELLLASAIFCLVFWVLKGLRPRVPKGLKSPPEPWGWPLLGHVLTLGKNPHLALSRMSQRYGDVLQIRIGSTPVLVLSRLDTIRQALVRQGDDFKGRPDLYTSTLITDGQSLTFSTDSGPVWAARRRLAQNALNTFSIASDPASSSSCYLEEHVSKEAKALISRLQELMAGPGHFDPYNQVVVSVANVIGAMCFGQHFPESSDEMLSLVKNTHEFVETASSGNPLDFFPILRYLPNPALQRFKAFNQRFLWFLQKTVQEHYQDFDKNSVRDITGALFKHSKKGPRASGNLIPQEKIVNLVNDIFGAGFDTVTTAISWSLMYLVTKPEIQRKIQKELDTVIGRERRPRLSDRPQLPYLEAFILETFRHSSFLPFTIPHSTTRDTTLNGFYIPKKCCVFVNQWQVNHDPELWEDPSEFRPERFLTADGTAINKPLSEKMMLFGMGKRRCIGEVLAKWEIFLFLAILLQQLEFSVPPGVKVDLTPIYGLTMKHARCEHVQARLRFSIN
Glucocorticoid receptor (Homo sapiens), sequence (P04150 whole entry, looked up, the tested form may be a part): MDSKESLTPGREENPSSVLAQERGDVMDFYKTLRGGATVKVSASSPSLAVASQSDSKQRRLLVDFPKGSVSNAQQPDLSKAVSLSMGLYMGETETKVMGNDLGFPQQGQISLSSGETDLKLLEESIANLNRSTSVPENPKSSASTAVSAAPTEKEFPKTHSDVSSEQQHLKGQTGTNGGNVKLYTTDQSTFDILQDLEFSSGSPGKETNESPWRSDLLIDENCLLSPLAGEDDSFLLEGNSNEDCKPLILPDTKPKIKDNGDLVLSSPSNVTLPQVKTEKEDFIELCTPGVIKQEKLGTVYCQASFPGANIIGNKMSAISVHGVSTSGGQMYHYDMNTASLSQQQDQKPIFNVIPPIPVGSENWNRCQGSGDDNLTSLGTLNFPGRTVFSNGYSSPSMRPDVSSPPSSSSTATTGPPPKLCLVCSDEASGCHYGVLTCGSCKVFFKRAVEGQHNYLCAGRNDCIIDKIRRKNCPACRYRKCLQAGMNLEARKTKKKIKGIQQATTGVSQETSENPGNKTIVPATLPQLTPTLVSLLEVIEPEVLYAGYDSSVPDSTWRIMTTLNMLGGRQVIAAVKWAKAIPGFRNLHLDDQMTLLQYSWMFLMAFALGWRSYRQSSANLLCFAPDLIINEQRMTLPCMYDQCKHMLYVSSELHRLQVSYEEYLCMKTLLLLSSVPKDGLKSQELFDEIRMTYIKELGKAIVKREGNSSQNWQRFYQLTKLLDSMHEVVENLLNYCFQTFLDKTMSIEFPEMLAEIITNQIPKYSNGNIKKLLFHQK
Cytochrome P450 3A4 (Homo sapiens), sequence (P08684 whole entry, looked up): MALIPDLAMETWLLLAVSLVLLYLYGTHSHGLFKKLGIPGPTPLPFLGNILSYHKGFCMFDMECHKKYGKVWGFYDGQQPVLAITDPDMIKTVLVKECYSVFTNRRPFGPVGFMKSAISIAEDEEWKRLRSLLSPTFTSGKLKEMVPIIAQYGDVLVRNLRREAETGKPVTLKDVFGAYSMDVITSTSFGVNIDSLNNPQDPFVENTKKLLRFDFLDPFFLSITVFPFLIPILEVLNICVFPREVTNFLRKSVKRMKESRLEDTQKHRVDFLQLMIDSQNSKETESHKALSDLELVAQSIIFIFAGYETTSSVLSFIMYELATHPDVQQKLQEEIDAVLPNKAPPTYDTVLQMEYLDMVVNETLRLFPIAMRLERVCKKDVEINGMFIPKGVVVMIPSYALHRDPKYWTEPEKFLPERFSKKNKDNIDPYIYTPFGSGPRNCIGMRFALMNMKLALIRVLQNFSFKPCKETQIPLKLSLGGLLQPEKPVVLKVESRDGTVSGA
3',5'-cyclic-AMP phosphodiesterase 4B (Homo sapiens), sequence (Q07343 whole entry, looked up): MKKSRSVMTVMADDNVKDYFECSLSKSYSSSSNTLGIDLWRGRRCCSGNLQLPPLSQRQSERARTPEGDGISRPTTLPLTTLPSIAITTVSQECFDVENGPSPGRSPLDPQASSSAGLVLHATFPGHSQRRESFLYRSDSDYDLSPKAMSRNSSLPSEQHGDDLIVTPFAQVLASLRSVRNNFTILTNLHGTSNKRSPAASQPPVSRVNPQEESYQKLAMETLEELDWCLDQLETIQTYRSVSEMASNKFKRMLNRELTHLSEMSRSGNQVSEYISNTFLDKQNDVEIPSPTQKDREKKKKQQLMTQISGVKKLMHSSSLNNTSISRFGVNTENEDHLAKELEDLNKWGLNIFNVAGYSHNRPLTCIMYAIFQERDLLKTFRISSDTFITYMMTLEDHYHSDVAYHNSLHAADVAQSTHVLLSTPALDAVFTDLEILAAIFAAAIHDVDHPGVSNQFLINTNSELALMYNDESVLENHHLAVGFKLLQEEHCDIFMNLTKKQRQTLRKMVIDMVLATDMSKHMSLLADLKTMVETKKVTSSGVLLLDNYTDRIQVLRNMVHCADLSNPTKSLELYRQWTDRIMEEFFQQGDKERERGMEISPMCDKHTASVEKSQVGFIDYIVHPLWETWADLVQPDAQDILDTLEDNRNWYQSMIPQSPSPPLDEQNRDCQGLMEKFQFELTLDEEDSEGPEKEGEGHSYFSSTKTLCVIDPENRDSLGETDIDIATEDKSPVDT
Rap guanine nucleotide exchange factor 3 (Homo sapiens), sequence (O95398 whole entry, looked up): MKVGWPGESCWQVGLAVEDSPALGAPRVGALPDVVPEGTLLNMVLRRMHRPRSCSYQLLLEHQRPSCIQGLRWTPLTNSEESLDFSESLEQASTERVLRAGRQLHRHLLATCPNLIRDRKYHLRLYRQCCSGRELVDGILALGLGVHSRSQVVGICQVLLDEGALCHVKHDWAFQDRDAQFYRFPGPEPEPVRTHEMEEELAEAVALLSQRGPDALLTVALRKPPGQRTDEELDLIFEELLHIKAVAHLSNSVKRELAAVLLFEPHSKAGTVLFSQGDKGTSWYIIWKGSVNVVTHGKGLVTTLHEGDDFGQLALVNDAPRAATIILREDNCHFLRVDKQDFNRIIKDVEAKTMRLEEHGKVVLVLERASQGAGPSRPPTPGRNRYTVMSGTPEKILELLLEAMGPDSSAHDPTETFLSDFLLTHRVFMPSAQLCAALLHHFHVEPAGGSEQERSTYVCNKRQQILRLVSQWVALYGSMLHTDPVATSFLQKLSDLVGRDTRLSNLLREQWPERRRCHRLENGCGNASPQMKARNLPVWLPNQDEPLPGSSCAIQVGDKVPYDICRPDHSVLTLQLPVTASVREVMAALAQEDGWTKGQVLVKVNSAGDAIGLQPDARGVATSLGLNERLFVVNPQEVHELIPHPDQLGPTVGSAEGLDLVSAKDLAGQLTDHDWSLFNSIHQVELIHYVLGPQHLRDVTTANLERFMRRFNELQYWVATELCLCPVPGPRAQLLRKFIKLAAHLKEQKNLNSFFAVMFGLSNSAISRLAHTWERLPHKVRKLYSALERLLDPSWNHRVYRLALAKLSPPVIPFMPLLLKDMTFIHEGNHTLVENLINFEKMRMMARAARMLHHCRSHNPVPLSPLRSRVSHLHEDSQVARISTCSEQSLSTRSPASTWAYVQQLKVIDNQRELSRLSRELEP
Dual specificity protein kinase CLK4 (Homo sapiens), sequence (Q9HAZ1 whole entry, looked up): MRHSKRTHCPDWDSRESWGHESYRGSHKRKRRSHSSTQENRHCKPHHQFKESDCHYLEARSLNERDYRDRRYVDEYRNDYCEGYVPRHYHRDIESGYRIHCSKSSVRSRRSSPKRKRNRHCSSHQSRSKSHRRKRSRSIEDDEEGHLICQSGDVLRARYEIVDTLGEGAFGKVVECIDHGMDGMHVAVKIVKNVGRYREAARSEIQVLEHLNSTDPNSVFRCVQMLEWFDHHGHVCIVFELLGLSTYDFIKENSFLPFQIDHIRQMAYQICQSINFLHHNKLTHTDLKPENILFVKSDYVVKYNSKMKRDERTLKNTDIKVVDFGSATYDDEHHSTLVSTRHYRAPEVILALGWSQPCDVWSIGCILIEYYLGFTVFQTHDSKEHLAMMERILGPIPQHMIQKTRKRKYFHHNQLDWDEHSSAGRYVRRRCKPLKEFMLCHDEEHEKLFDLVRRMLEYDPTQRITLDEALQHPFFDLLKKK

COc1ccccc1CNc1nc(-c2ccc3c(c2)OCO3)nc2ccccc12
inactive: activity change, negative = inhibition [1] 24.7% | activity, negative = inhibition [3] -8.69% | Potency [4] > 46 µM | Potency [5] > 46 µM | Potency [6] | Potency [7] | Potency [8] | Potency [9] | Potency [10] | outcome [11] | Potency [12] | Potency [13] | Potency [14] | Potency [15]
active: Potency [2] 0.631 µM

CC(=O)N1CCC[C@@]2(CCN(C(=O)Nc3cccc(C#N)c3)C2)C1
-7.31%: max response [17, 21]
-0.637%: max response [17, 22]
inactive: activity change, negative = inhibition [1] -7.34% | activity change, negative = inhibition [16] 23.9% | activity, negative = inhibition [3] 7.98% | Potency [5] > 46 µM | Potency [6] | Potency [7] | activity change, negative = inhibition [17] 2.15% | outcome [11]

COCC(=O)N1CCC2(CC1)CCN(c1ccccc1)CC2
3.97%: max response [17, 22]
4.08%: max response [17, 21]
inactive: activity change, negative = inhibition [1] -2.33% | activity change, negative = inhibition [16] 15.9% | activity, negative = inhibition [3] -2.7% | Potency [5] > 46 µM | Potency [6] | Potency [7] | activity change, negative = inhibition [17] -1.96% | outcome [11]

CS(=O)(=O)c1ccc(Cn2c3c(c4cc(F)cc(F)c42)CCC[C@H]3CC(=O)O)cc1
inactive: Potency [2] | Potency [4] > 46 µM | Potency [5] > 46 µM | Potency [6] | Potency [8] | activity change, negative = inhibition [17] -2.09% | outcome [11]
14.3%: max response [17, 22]
15%: max response [17, 21]

O=C(O)c1cc(=O)c2cccc(O)c2[nH]1
inactive: Potency [18] | activity change, negative = inhibition [17] 14.6% | Potency [10] | outcome [11]
27.2%: max response [17, 21]
50.3%: max response [17, 22]

O=C1C=C(O)c2ccccc2C1=O
active: Potency [10] 50.1 µM
-2.25%: max response [17, 22]
inactive: Potency [8] | Potency [18] | outcome [19] | activity change, negative = inhibition [17] -2.81% | outcome [11]
-0.646%: max response [17, 21]

COc1ccc(CNc2cc(-c3ccccc3C)ncn2)c(OC)c1
inactive: Potency [20] > 11.4 µM | activity change, negative = inhibition [16] -16.6% | activity, negative = inhibition [3] -12.7% | Potency [4] > 46 µM | Potency [5] > 46 µM | Potency [6] | Potency [9] | outcome [11] | Potency [12] | Potency [13] | Potency [14] | Potency [15]

Cc1cc(OC(=O)c2c(C)cc(O)cc2O)cc(O)c1C(=O)O
inactive: Potency [8] | Potency [18] | outcome [19] | activity change, negative = inhibition [17] 8.43% | Potency [10] | outcome [11]
13%: max response [17, 21]
23.1%: max response [17, 22]

CS(=O)(=O)Nc1cccc(-c2ccc3ncnc(NCc4cccnc4)c3c2)c1
2.04%: max response [17, 21]
active: Potency [2] 0.316 µM
inactive: activity, negative = inhibition [3] -6% | Potency [4] > 46 µM | Potency [5] > 46 µM | Potency [6] | Potency [7] | Potency [8] | Potency [18] | outcome [19] | activity change, negative = inhibition [17] 10.4% | Potency [10] | outcome [11]
13.1%: max response [17, 22]
